# Data from the supplement of paper PMC13380429.
# Structures can show the parent of a compound that is named as a salt. Unmarked numbers belong to inactive results.
# Tested on: Vero E6 infected with SARS-CoV-2
# Test: SARS-CoV-2 infection rate relative to infected DMSO; higher = more infection, active = 60 or less
# Settings: 24 h
row,Structure (SMILES),SARS-CoV-2 infection rate [%]
1,CC(=O)O[C@]1(C(C)=O)CC[C@H]2[C@@H]3CCC4=CC(=O)CCC4=C3[C@@H](c3ccc(N(C)C)cc3)C[C@@]21C [Ulipristal acetate] (10 µM),104
2,Oc1ccc(OC2CCCCO2)cc1 (centres undefined) [deoxyarbutin] (10 µM),97
3,O=C(c1ccc(Cl)o1)N1CC2CNCC2C1 (centres undefined) (10 µM),105
4,CC(=O)OCC1=C(C(=O)O)N2C(=O)[C@@H](NC(=O)CCCC(N)C(=O)O)C2SC1 (some centres undefined) [cephalosporin-c-zn] (10 µM),97
5,COc1cc(NS(=O)(=O)c2ccc(N)cc2)nc(OC)n1 [sulphadimethoxine] (10 µM),103
6,C[n+]1c2cc(N)ccc2cc2ccc(N)cc21.Nc1ccc2cc3ccc(N)cc3nc2c1 [acriflavine] (0.833333 µM),108
7,COc1ccc([C@]2(C#N)CC[C@@H](C(=O)O)CC2)cc1OC1CCCC1 [cilomilast] (10 µM),104
8,Nc1nc(N)nc(-c2cc(Cl)ccc2Cl)n1 [irsogladine] (10 µM),94.5
9,COC(=O)[C@H](Cc1ccccc1)NC(=O)[C@@H](N)CC(=O)O [aspartame] (10 µM),106
10,OC[C@H]1O[C@@H](OCCc2ccc(O)cc2)[C@H](O)[C@@H](O)[C@@H]1O [salidroside] (10 µM),116
11,CC1(CN)Cc2ccccc2C1 (10 µM),112
12,CCCOc1ccc2[nH]c(NC(=O)OC)nc2c1 [oxibendazole] (10 µM),118
13,CC(C)=CCc1c(O)cc(O)c2c(=O)c(O)c(-c3ccc(C(F)(F)F)cc3)oc12 (0.833333 µM),104
14,CCN(CC)CCOCCOC(=O)C1(c2ccccc2)CCCC1 [carbetapentane] (10 µM),83
15,Cc1cc(O)c(C(=O)N[C@@H](C(=O)N[C@@H]2C(=O)N3C(C(=O)O)=C(CSc4nnnn4C)CS[C@H]23)c2ccc(O)cc2)cn1 [cefpiramide] (10 µM),106
16,COc1ccc(C[C@H]2NC[C@H](O)[C@H]2OC(C)=O)cc1 [anisomycin] (0.833333 µM),102
17,CN[C@@H]1[C@H](O[C@H]2[C@H](O[C@H]3[C@H](O)[C@@H](O)[C@H](N=C(N)N)[C@@H](O)[C@@H]3N=C(N)N)O[C@@H](C)[C@]2(O)C=O)O[C@@H](CO)[C@H](O)[C@H]1O [STREPTOMYCIN SULFATE [5mM; 10% aq DMSO + 5mM ethanolamine]] (10 µM),104
18,C[C@@H]1C[C@H]2[C@@H]3C[C@H](F)C4=CC(=O)C=C[C@]4(C)[C@@]3(F)[C@@H](O)C[C@]2(C)[C@@]1(O)C(=O)COC(=O)C(C)(C)C [flumethasone-pivalate] (10 µM),80
19,COc1ccccc1OCC(O)CN1CCN(CC(=O)Nc2c(C)cccc2C)CC1 (centres undefined) [ranolazine] (10 µM),101
20,O=C(Nc1cnn2ccc(N3CCC[C@@H]3c3cc(F)ccc3F)nc12)N1CC[C@H](O)C1 [larotrectinib] (10 µM),122
21,O=C(c1cc2ccccc2o1)N1CCN(Cc2ccccc2)CC1 [befuraline] (10 µM),106
22,CN1CCC[C@@H]1Cc1c[nH]c2ccc(CCS(=O)(=O)c3ccccc3)cc12 [eletriptan] (10 µM),102
23,O=C(O)[C@H]1CN(C/C=C/P(=O)(O)O)CCN1 [midafotel] (10 µM),89
24,O=C(O)P(=O)(O)O [foscarnet] (10 µM),98
25,COc1c(Nc2ccc(S(C)(=O)=O)nc2C)ncnc1OC1CCN(C(=O)OC(C)C)CC1 (10 µM),100
26,CC(=O)NC[C@H]1CN(c2ccc(N3CCOCC3)c(F)c2)C(=O)O1 [linezolid] (10 µM),112
27,Nc1ccc(S(=O)(=O)Nc2cnc3ccccc3n2)cc1 [sulfaquinoxaline] (10 µM),104
28,COc1cc2c(Oc3ccc(NC(=O)C4(C(=O)Nc5ccc(F)cc5)CC4)cc3F)ccnc2cc1OCCCN1CCOCC1 [foretinib] (10 µM),106
29,CSCC[C@H](NC(=O)[C@H](CC(C)C)NC(=O)CNC(=O)[C@H](Cc1ccccc1)NC(=O)[C@H](Cc1ccccc1)NC(=O)[C@H](CCC(N)=O)NC(=O)[C@H](CCC(N)=O)NC(=O)[C@@H]1CCCN1C(=O)[C@H](CCCCN)NC(=O)[C@@H]1CCCN1C(=O)[C@@H](N)CCCN=C(N)N)C(N)=O [substance-P] (10 µM),114
